The list is not random: actives were taken first. Their share in the collection is about 3%.
C8 TRAIL sens: sensitizes caspase-8 expressing cells to TRAIL; inhibition (viability loss, TRAIL sensitization), % at 10 µM; NB7+C8 cells + TRAIL, ATPlite viability luminescence; AID 624354; 360,000 compounds, 1% hits;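 active = compounds causing at least 50% loss of cell viability in the single-dose screen, relative to plate controls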
PPC-1+TRAIL kill: PPC-1 cancer cell killing with TRAIL present. PPC-1 cells + TRAIL, ATPLite viability luminescence. cell killing (% activity), % at 4 µM or 5 µM. 220,000 compounds, 0.41% hits. AID 1443;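 active = cell killing above 50% in the first pass at 4 µM, then a duplicate retest at 5 µM averaging 50% or more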;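 also: plate controls were cells with TRAIL plus DMSO for no effect and medium-only wells lacking cells for full effect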
SENP8 block-1: SENP8 protease inhibition. 330,000 compounds, 1.2% hits. purified SENP8, Z-RLRGG-aminoluciferin cleavage, luminescence. AID 2540. inhibition, % at 10 µM. Q96LD8; in the data active = inhibition above about 50%
SENP6 block: SENP6 protease inhibition | 330,000 compounds, 1.8% hits | inhibition, % at 10 µM | AID 2599 | Recombinant SENP6 catalytic domain, aminoluciferin luminescence;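 active = inhibition above about 50% at the single tested dose, limit read from the data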;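 also: plate controls were DMSO wells with enzyme for no effect and DMSO wells lacking enzyme for full effect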
Target sequence (Q9GZR1 628-1112 limits assumed): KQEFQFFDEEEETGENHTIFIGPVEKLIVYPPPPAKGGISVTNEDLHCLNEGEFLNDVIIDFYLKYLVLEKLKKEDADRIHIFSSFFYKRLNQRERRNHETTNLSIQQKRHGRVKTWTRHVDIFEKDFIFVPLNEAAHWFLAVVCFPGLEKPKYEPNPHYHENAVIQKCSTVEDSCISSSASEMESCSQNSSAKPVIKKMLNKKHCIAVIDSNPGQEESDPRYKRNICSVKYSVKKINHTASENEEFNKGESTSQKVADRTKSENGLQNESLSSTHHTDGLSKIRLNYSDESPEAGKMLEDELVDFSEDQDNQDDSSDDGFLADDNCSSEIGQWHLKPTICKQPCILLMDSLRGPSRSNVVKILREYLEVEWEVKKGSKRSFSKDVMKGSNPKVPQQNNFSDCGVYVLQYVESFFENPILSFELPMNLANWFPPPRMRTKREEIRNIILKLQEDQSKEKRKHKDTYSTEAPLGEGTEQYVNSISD
SENP7 block: inhibitors of human SENP7 protease. Q9BQF6. recombinant SENP7, Z-RLRGG-aminoluciferin luminescence, 40 min. inhibition, % at 5 µM. 330,000 compounds, 1.5% hits. AID 434973;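 active = inhibition above about 50% at the single test dose, limit read from the data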;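 also: plate controls were DMSO with enzyme for no effect and no enzyme buffer wells for full effect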
SENP8 block-2: blocks human SENP8 cleavage of Nedd8 substrate. Q96LD8. recombinant SENP8, Nedd8 substrate fluorescence. inhibition, % at 20 µM. 360,000 compounds, 0.64% hits; in the data active = inhibition mostly above about 40%, no sharp cut-off; inactive = mostly below about 27%
SENP8 conf: confirmation of human SENP8 protease inhibitors. inhibition, % at 12.5 µM. Recombinant SENP8, Z-RLRGG-aminoluciferin luminescence, 60 min. 6,200 compounds, 40% hits. shares compounds with SENP7 block;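 active = mean inhibition across replicates above about 50%, limit read from the data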
SENP6 conf: human SENP6 inhibition, confirmed. shares compounds with SENP7 block. recombinant SENP6, Z-RLRGG-aminoluciferin luminescence. 6,200 compounds, 58% hits. inhibition, % at 12.5 µM
SENP7 conf: confirmation of human SENP7 protease inhibitors. 6,200 compounds, 69% hits. shares compounds with SENP7 block. inhibition, % at 12.5 µM. recombinant SENP7, Z-RLRGG-aminoluciferin luminescence, 40 min
Casp3 select: inhibits human caspase-3 in SENP selectivity test; purified caspase-3, Z-DEVD-aminoluciferin luminescence, 60 min; shares compounds with SENP7 block; inhibition, % at 12.5 µM; AID 488918; 6,200 compounds, 60% hits;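 active = mean inhibition above about 50%, limit read from the data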;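 also: plate controls were enzyme with DMSO for no effect and wells without caspase-3 for full effect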
SENP luc ctr: luminescence interference (SENP counter-screen); AID 488919; 6,200 compounds, 39% hits; shares compounds with SENP7 block; inhibition, % at 12.5 µM; Pre-incubated SENP8/Z-RLRGG-aminoluciferin, luciferase luminescence interference;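 active = mean inhibition above about 50% when retested at one dose, limit read from the data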;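 also: plate controls were DMSO wells with completed reaction for no effect and substrate without enzyme for full effect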
Starred values were filed as active, the others as inactive; i = inactive; x = no result given.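 The calls were made as follows, unless noted: active = mean inhibition above about 50% in the one-dose retest (limit read from the data); inactive = the rest.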

SMILES	C8 TRAIL sens	PPC-1+TRAIL kill	SENP8 block-1	SENP6 block	SENP7 block	SENP8 block-2	SENP8 conf	SENP6 conf	SENP7 conf	Casp3 select	SENP luc ctr
COc1ccccc1-c1noc(-c2cccs2)n1	17	-2	59*	76*	68*	16	78*	78*	92*	78*	80*
c1csc(-c2nc(N3CCCCC3)no2)c1	14	x	53*	66*	61*	-289	-18	43	84*	52*	4
O=C(c1ccc2c(c1)CCC2)N1CCN(Cc2ccccc2)CC1	22	x	x	x	x	10	x	x	x	x	x
O=C(N/N=C/c1ccc(Cl)cc1)c1n[nH]c2c1CCCC2	32	4	-8	-8	-5	4	x	x	x	x	x
c1coc(-c2nc(-c3ccncc3)no2)c1	14	2	33	72*	62*	-1	17	53*	85*	82*	21
COc1ccc(NC(=O)CCNC(=O)c2ccco2)cc1Cl	-5	x	-4	3	11	26	x	x	x	x	x
Cc1ccc(C(=O)c2coc3ccc(OCC(=O)O)cc23)cc1	10	10	33	66*	29	19	47	43	77*	78*	66*
CCOc1cc(NC(=O)c2ccccn2)c(OCC)cc1NC(=O)c1ccccc1	-6	x	0	4	5	-16	x	x	x	x	x
CC(=O)c1ccc(OCc2cc(=O)n3ccsc3n2)cc1	12	15	-14	7	2	-11	x	x	x	x	x
COc1ccc(/C=C2\OC(=O)c3c(OC)cccc32)cc1OC	13	-4	47	62*	45	-487	3	12	84*	61*	14
O=C1C(c2ccccc2)=[N+]([O-])c2ccccc21	17	x	23	64*	45	i	55*	69*	75*	61*	27
CCc1ccc(/C=C2\SC(=S)N(CCCC(=O)Nc3ccccc3C(=O)O)C2=O)cc1	5	x	-2	1	4	32	x	x	x	x	x
Oc1ccc(Cl)cc1N=Nc1ccccc1	16	x	43	73*	67*	4	-6	27	80*	23	7
S=C(Nc1ccc(-c2nc3ccccc3[nH]2)cc1)Nc1cccnc1	31	x	23	65*	41	-304	17	9	34	45	23
COc1ccc2nc(-c3ccc(N)cc3)[nH]c2c1	34	25	54*	75*	83*	i	68*	61*	91*	86*	74*
c1ccc(C2=NNC(=NC3CC3)SC2)cc1	17	33	94*	93*	93*	10	96*	97*	102*	98*	95*
CC(C)c1ccc(N=Cc2c(O)c3ccccc3oc2=O)cc1	3	x	63*	85*	91*	-146	58*	60*	77*	42	31
CCCC(=O)Nc1cnc(NC(=O)c2cccc(F)c2)cc1C	1	14	53*	82*	79*	16	78*	75*	94*	92*	75*
O=C(NNS(=O)(=O)c1ccc(F)cc1)C1CC(c2cccnc2)=NO1 (stereo not drawn)	-13	25	-8	5	-6	-2	x	x	x	x	x
O=C(c1ccccc1)c1ccc(Cn2cc(-c3ccccc3)nn2)cc1	13	x	58*	61*	52*	13	52*	65*	83*	31	17
COc1ccc(C=NNC(=O)CCCC(=O)NN=Cc2ccc(OC)c(OC)c2)cc1OC	1	x	x	x	x	-22	x	x	x	x	x
COc1ccc(CN2CCN(S(=O)(=O)c3ccccc3)CC2)c(OC)c1OC	1	x	-3	-4	-1	4	x	x	x	x	x
CCOC(=O)N1CCN(C(=O)C[C@@H]2C[C@@]3(C(=O)OC)CC(C)(C)CC=C3N(Cc3cccc4ccccc34)C2=O)CC1	-1	x	x	x	x	19	x	x	x	x	x
O=C(O)c1ccc(OC2CSC2)cc1	11	3	40	52*	-1	22	55*	54*	26	13	38
O=C(c1cc(-c2ccc(Cl)cc2)on1)N1CCCC1	42	x	33	56*	33	20	18	13	32	22	-2
SMILES	C8 TRAIL sens	PPC-1+TRAIL kill	SENP8 block-1	SENP6 block	SENP7 block	SENP8 block-2	SENP8 conf	SENP6 conf	SENP7 conf	Casp3 select	SENP luc ctr
CCC(C)NC(=O)c1cc2cc3ccc(OC)cc3nc2s1 (stereo not drawn)	47	33	36	-7	60*	-313	37	61*	87*	72*	37
CN(C)c1ccc(N=Cc2nc(-c3ccccc3)oc2OC(=O)c2cccc(Br)c2)cc1	6	22	49	78*	47	8	-23	10	16	36	27
COc1cc2c(cc1OC)C(C1C(=O)CCCC1=O)N(C(=O)CCl)CC2 (stereo not drawn)	-4	14	-8	5	-3	-377	x	x	x	x	x
O=C(COC(=O)c1ccc([N+](=O)[O-])s1)NC(c1ccccc1)c1ccccc1	-1	11	46	14	18	27	x	x	x	x	x
CCOc1ccc(/C=N/NC(=O)c2cc(-c3ccco3)nc3ccccc23)cc1	14	3	5	20	1	-415	x	x	x	x	x
CN(C)S(=O)(=O)Oc1ccc(C(=O)Nc2ccc([N+](=O)[O-])cc2)cc1	14	-27	-3	-3	6	22	x	x	x	x	x
CCC(=O)N1CC2(c3ccccc3)CN(C(=O)CC)CC(c3ccccc3)(C1)C2=O	-4	5	-6	-3	-4	17	x	x	x	x	x
CCc1ccccc1S(=O)(=O)Cc1ccc(C(=O)NCc2cccs2)o1	7	18	-1	3	-2	10	x	x	x	x	x
CCN(CC)S(=O)(=O)c1ccc2[nH]c(=O)c3ccccc3c2c1	-8	x	6	-22	9	-15	x	x	x	x	x
Nc1ccc(N=Nc2ccc(O)cc2)c(N)n1	31	x	x	x	x	-22	x	x	x	x	x
O=C(O)Cn1nnc(COc2ccccc2)n1	7	x	2	-2	10	13	x	x	x	x	x
Clc1ccc(-c2cn3cc(Br)ccc3n2)cc1Cl	36	32	59*	63*	28	-13	-11	23	-11	28	-16
Cc1ccc(C(=O)O/N=C(\N)Cc2cccs2)c(Cl)c1	96*	x	70*	87*	85*	0	84*	83*	95*	86*	84*
COc1ccc(N(CC(=O)N2CCN(c3ccc(Cl)cc3)CC2)S(=O)(=O)c2c(C)n[nH]c2C)cc1	-9	30	3	6	-3	21	x	x	x	x	x

Screening results (PubChem BioAssay)
